These results are taken from publication PMC12136788.

Numbering of substitutions follows the chain as printed. In all, about 5,800 sequences were measured (“enrichment r”: median about 0.54, highest 2% from about 16 on). For the sample, the highest values were picked, then their nearest neighbours and some sequences at random.

To fix the notation:
B1: chr11:46542767:46542868:-|CDS|ENSG00000110497|msi1|total|mutant (ssRNA)
RNA: GGGAGUUCUACAGUCCGACGAUCAACACGCUCCGCAACCUCAGUCUGGGUCCUACCCGCCGCUCUUUGGGAGGGCCUCUGUCCCGCCACCCUUCCCGGUAUCACCGAGAAACCGCUCCUGGGUUGACAGGAUCUGAGUGGACCCAACAGAGGAUUGAGCAUCA
B2: chrX:21994482:21994713:+|3pUTR|ENSG00000102172|msi1|total|mutant (ssRNA)
RNA: GGGAGUUCUACAGUCCGACGAUCCAGCUGAAGGAUGGUCCGACAGCACAGCGAAGACUGCUAAAUGCACUGACCCCCCCCAUCCGAAUGUGAUUUUUGUUCCUUUUUAUUUCUCUGUGGGCUUUUGUUUUUGUUUUUGUUUUGCAACAGAGGAUUGAGCAUCA
B3: chr19:41261474:41261596:+|3pUTR|ENSG00000167601|msi1|total|mutant (ssRNA)
RNA: GGGAGUUCUACAGUCCGACGAUCUCUAAAGGUCCACAGGUCCCGACUAUCCGGUGCAAUUUCAAGGUUCUAACCCUAUACUGCCGUAUUCUUUGGGGUGCCCCUCUCCUUCUCCGCUAUCAUUGCUUCCUCCUCCCCAACUGUCAACAGAGGAUUGAGCAUCA
B4: ENSG00000198589:be:win_4151|CDS|ENSG00000198589|bound_else_gene|NA|bound_elsewhere_windowed (ssRNA)
RNA: GGGAGUUCUACAGUCCGACGAUCCGGCUACACAUGAACUGGAAAAUAUUGAACCUACUCAAGGCCUUUCAAUAGAAGCCUCUGUGACAUUUUUGCAGAGGCUAAUUAGCCUUGUGGAUGUGCUUAUAUUUGCAAGUUCUCUUGCAACAGAGGAUUGAGCAUCA
B5: ENSG00000198589:be:win_9651|3pUTR|ENSG00000198589|bound_else_gene|NA|bound_elsewhere_windowed (ssRNA)
RNA: GGGAGUUCUACAGUCCGACGAUCCUUCAAGUGGUCCCUCUUUUUUUCCUACACACUCAGCUCUUCUCUAAAAGCAAGGAUUUGGAAUGAACAAUUCAGUUUGACAGAAAAAGCUGAAUAAAAUGGCAUCUGUAAUUGAAUUGUCAACAGAGGAUUGAGCAUCA
B6: chr13:20822168:20822271:-|CDS|ENSG00000132953|unk|total|mutant (ssRNA)
RNA: GGGAGUUCUACAGUCCGACGAUCUCGAAAAAUCAGAGAAGAUUCAGAUAUGGCACAAGAUUCUCUGCAGUGCCUUGCCCAGUCCGCUUCUCUUCAUGGACCCAUCUUCCCAGAUGAAGGAUCACAAGUUGAUUAUCCCGCACACAACAGAGGAUUGAGCAUCA
B7: ENSG00000136451:be:win_3201|3pUTR|ENSG00000136451|bound_else_gene|NA|bound_elsewhere_windowed (ssRNA)
RNA: GGGAGUUCUACAGUCCGACGAUCAACAGUUCUAGGGGGUUGAACUACAUAGUAAAAAAAUAAAAUAAAUAGUACUUAGUGUAAAAUAAUUUUAUAAAUGAUCUUUUGUACUUUAGGACAUUAAAUUGUACAACUUUUGUAUAUCAACAGAGGAUUGAGCAUCA
B8: chr4:65323451:65323552:-|3pUTR|ENSG00000145242|msi1|FALSE|unique (ssRNA)
RNA: GGGAGUUCUACAGUCCGACGAUCAUCAAGAAAAAGUACAAUACAGGGUGUAUAUUUAUUUUUUGUGUUAUAAAGUUUACUUUUAGUUGCUCUUCUAGAGAUUAUUAGGUAAUAAAUGUGUAUAUACUGUAUAAUUUGCAAUAUCAACAGAGGAUUGAGCAUCA
B9: chr1:232398519:232398625:-|3pUTR|ENSG00000116991|unk|FALSE|unique (ssRNA)
RNA: GGGAGUUCUACAGUCCGACGAUCACAGUAGUUUUAUUUCCACAGCCACAUUACCAUAGCAAUAAGAAAGGAGGCAUAGUACAUAGUUGGAAAAGCUUUGUGGGGGGAUUAAAAAAAAAAAAAAGCACUGUUGUGUUUAACACUCAACAGAGGAUUGAGCAUCA
B10: chr19:34469546:34469571:+|3pUTR|ENSG00000126261|msi1_unk|total|mutant (ssRNA)
RNA: GGGAGUUCUACAGUCCGACGAUCGUUGCCUUUUUAAUGUAAAUACCCGCCGGUAUCAUUAACCGUUUCAAAAUAUUGUGGUUCCGUAAAGUUGAUACCUGGUUAUAAAUAUUAUGCCUUUAUUUUUGGCCCGAAGAAGAAUUACAACAGAGGAUUGAGCAUCA
B11: ENSG00000198589:be:win_801|CDS|ENSG00000198589|bound_else_gene|NA|bound_elsewhere_windowed (ssRNA)
RNA: GGGAGUUCUACAGUCCGACGAUCUCAUUUUGUUGGAGGCUGUUUGAUUGUAACAUCAAUAAAGUCAAAAGGAAAAGGCUUUCAACACUGUGUGAAAUUUGAUUUCAAGCCACAAAAGUGGUAUAUGGUUACCAUAGUACACAUCAACAGAGGAUUGAGCAUCA
B12: ENSG00000136451:be:win_3151|3pUTR|ENSG00000136451|bound_else_gene|NA|bound_elsewhere_windowed (ssRNA)
RNA: GGGAGUUCUACAGUCCGACGAUCUGAGACAGACUUCCUACAUCAGGGACAGGUAUCUGUGUGUCAUUAUACAAAACAGUUCUAGGGGGUUGAACUACAUAGUAAAAAAAUAAAAUAAAUAGUACUUAGUGUAAAAUAAUUUUACAACAGAGGAUUGAGCAUCA
B13: chr1:232398519:232398625:-|3pUTR|ENSG00000116991|unk|total|mutant (ssRNA)
RNA: B9 RNA with U28C, A29C, U56C, A57C, U76C, A77C, U83C, A84C
B14: chr18:68676332:68676434:-|3pUTR|ENSG00000166479|msi1_unk|FALSE|overlapping (ssRNA)
RNA: GGGAGUUCUACAGUCCGACGAUCAUCAAGAUUAUGAGGUUAAAAAUAAUGUGGUUUUAUAUAGCAUAGUGGUUUUAUUUUGUUAGUUAUUUUUAAAGGAGAAGAAAUGUUACUUUUUAACUUUAUACUCAGUUGCAUUAUCAUCAACAGAGGAUUGAGCAUCA
B15: chr20:1375301:1375603:-|CDS|ENSG00000088832|control|control|control (ssRNA)
RNA: GGGAGUUCUACAGUCCGACGAUCGGUAUGCUCUCUCAUUUGUUUUGUUUUGCUUUCUAGUAUUUACCUUUUAUAUUUUUUUAUAGGUGGCAUAUUUAUACGGUUCAAAAAUAAAAAAAGUGAAAAGUCUCACCCUCAUGCCAUCAACAGAGGAUUGAGCAUCA
B16: chr19:34469546:34469571:+|3pUTR|ENSG00000126261|msi1_unk|FALSE|overlapping (ssRNA)
RNA: B10 RNA with C49U, C50A, C62U, C63A, C83U, C84A, C130U, C131A
B17: chr18:68676332:68676434:-|3pUTR|ENSG00000166479|msi1_unk|total|mutant (ssRNA)
RNA: B14 RNA with U61C, A62C, U66C, A67C, U83C, A84C
B18: ENSG00000136451:be:win_3251|3pUTR|ENSG00000136451|bound_else_gene|NA|bound_elsewhere_windowed (ssRNA)
RNA: GGGAGUUCUACAGUCCGACGAUCCUUAGUGUAAAAUAAUUUUAUAAAUGAUCUUUUGUACUUUAGGACAUUAAAUUGUACAACUUUUGUAUAUAUAAAAGCUUAGGAACUUUCUGUUUAGCAGGAAGGCAACACAUUCCUACACAACAGAGGAUUGAGCAUCA
B19: chr16:46660370:46660459:-|3pUTR|ENSG00000069329|msi1_unk|total|mutant (ssRNA)
RNA: GGGAGUUCUACAGUCCGACGAUCAAAAGGAAACCGCUCACCAUACUCCUUUCCAUGUACAUCCAGUGAGGGUUUUAUUACGCCCGGUUUCCCUUCCACCGAUUGUGCCUUUCAGAAAUGCUGAGGCCGGUUUCCCAUUUCUUACAACAGAGGAUUGAGCAUCA
B20: chr8:48920054:48920155:-|CDS|ENSG00000019549|unk|FALSE|unique (ssRNA)
RNA: GGGAGUUCUACAGUCCGACGAUCACCUAUUCAACUUUUUCUGGGCUGGCCAAACAUAAGCAGCUGCACUGCGAUGCCCAGUCUAGAAAAUCUUUCAGCUGUAAAUACUGUGACAAGGAAUAUGUGAGCCUGGGCGCCCUGAAGCAACAGAGGAUUGAGCAUCA
B21: ENSG00000136451:be:win_351|CDS|ENSG00000136451|bound_else_gene|NA|bound_elsewhere_windowed (ssRNA)
RNA: GGGAGUUCUACAGUCCGACGAUCUACCAUCGCUGGGGACAGCAGCCGAACUUCGUUGGUCUCGACCAUUGCAGGCAUCUUGUCAACAGUCACUACAUCUUCCUCGGGCACCAACCCCAGUAGCAGUGCCAGCACCACAGCUAUCAACAGAGGAUUGAGCAUCA
B22: chr8:103427116:103427218:+|CDS|ENSG00000164934|unk|total|mutant (ssRNA)
RNA: GGGAGUUCUACAGUCCGACGAUCGUAUACUGGGAUUGAUCAUCACUGGAAAGAAGCUGUUUUUGCCACAUGUGGACAGCAAGCCGACAUUUGGGAUGAACAAAGAACUAAUCCUAUAUGUUCAAUGACCUGGGGAUUUGACAGCAACAGAGGAUUGAGCAUCA

Sequence of MSI1 full-length (Q61474 whole entry): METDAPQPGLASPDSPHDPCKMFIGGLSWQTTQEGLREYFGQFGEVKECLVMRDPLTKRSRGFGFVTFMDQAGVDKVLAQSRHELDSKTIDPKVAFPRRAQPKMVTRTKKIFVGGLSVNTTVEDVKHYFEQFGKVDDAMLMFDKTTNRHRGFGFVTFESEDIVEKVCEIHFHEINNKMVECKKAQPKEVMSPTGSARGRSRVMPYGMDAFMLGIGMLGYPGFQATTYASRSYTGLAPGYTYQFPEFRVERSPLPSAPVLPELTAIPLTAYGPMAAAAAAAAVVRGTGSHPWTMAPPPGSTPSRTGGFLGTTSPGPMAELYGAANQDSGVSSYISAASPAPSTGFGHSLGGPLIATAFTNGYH

The test has as its target MSI1 full-length (mouse, UniProt Q61474 1-362). Description: nsRBNS (natural sequence RNA bind-n-seq); RBNS binding buffer (assumed for nsRBNS): 25 mM Tris pH 7.5, 150 mM KCl, 3 mM MgCl2, 0.01% Triton X-100, 500 ug/ml BSA, 20 U/ml SUPERase-In, 4 C; UNK is unkempt and MSI1 is Musashi-1; names of the RNAs are library labels; protein concentration not given here; high values mean tight binding.
Take B1: the binding signal stood at 0.529 enrichment R.

Take B2: the binding signal worked out at 0.697 enrichment R.

As to B3, the binding signal was 0.848 enrichment R.

As to B4, the binding signal amounted to 0.181 enrichment R.

Molecule B5 returned a binding signal of 0.318 enrichment R.

The molecule B6 gave a binding signal of 0.303 enrichment R.

Molecule B7 came in with a binding signal of 23.1 enrichment R.

The molecule B8 came in with a binding signal of 11.9 enrichment R.

B9 displayed a binding signal of 18.4 enrichment R.

In turn, B10 came in with a binding signal of 1.89 enrichment R.

B11 displayed a binding signal of 0.264 enrichment R.

On to B12, for which the binding signal stood at 15.5 enrichment R.

Regarding B13, the binding signal was 0.46 enrichment R.

Turning to B14, the binding signal was 69.1 enrichment R.

Molecule B15 showed a binding signal of 2.12 enrichment R.

B16: the binding signal came out at 35.8 enrichment R.

In turn, B17 had a binding signal of 0.295 enrichment R.

For B18, the binding signal amounted to 10.7 enrichment R.

On to B19, for which the binding signal was 0.39 enrichment R.

In the case of B20, the binding signal was 0.478 enrichment R.

The molecule B21 showed a binding signal of 0.413 enrichment R.

For the molecule B22, the binding signal worked out at 0.362 enrichment R.
